Measured values as given in PubChem BioAssay AID1159580 (chemical genetic matrix, 2015).
In all, about 5,500 compounds went through this assay and about 2,000 (36%) were called active. Another 18% or so got no clear call; they are omitted. Rule as the data show it: active = normalized growth mostly below about 0.91 (no sharp cut-off); inconclusive = no clear call, values can overlap the other calls; inactive = mostly above about 0.92. The list shows a part of the results.

Assay: chemical genetic growth profiling, strain panel (AID 1159580);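 also: tested at 20 µM; growth read once vehicle control cultures reached saturation at 30 °C; 1 = growth at the plate median or of vehicle wells; lower values mean less growth of the strain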
Conditions: growth OD

Measured: normalized growth

CC1CC2C3CC(F)C4=CC(=O)C=CC4(C)C3(F)C(O)CC2(C)C1(O)C(=O)CO (centres undefined)
inactive: S. cerevisiae deletion strains, locus YJR043C, strain POL32, active compounds read low 1.08 | S. cerevisiae deletion strains, locus YJR075W, strain HOC1, active compounds read low 1.02 | S. cerevisiae deletion strains, locus YKL009W, strain mrt4, active compounds read low 1.01 | S. cerevisiae deletion strains, locus YKL068W, active compounds read low 1.01 | S. cerevisiae deletion strains, locus YKL085W, strain MDH1 (second series), active compounds read low 1.01 | S. cerevisiae deletion strains, locus YKL085W, strain MDH1, active compounds read low 1.01 | S. cerevisiae deletion strains, locus YKL160W, strain elf1, active compounds read low 0.984 | S. cerevisiae deletion strains, locus YKL190W, strain CNB1, active compounds read low 1.02 | S. cerevisiae deletion strains, locus YKR001C, strain vps1, active compounds read low 1.03 | S. cerevisiae deletion strains, locus YKR026C, strain gcn3, active compounds read low 0.998 | S. cerevisiae deletion strains, locus YKR091W, strain srl3, active compounds read low 1 | S. cerevisiae deletion strains, locus YLL001W, strain dnm1, active compounds read low 0.984 | S. cerevisiae deletion strains, locus YLL026W, active compounds read low 0.997 | S. cerevisiae deletion strains, locus YLL041C, strain sdh2, active compounds read low 0.999 | S. cerevisiae deletion strains, locus YLR027C, strain aat2, active compounds read low 0.997 | S. cerevisiae deletion strains, locus YLR039C, strain RIC1, active compounds read low 1.08 | S. cerevisiae deletion strains, locus YLR058C, strain SHM2, active compounds read low 1.02 | S. cerevisiae deletion strains, locus YLR102C, strain apc9, active compounds read low 1.02 | S. cerevisiae deletion strains, locus YLR221C, strain rsa3, active compounds read low 0.985 | S. cerevisiae deletion strains, locus YLR258W, strain gsy2, active compounds read low 0.995 | S. cerevisiae deletion strains, locus YLR262C, strain YPT6 (second series), active compounds read low 0.984 | S. cerevisiae deletion strains, locus YLR262C, strain YPT6, active compounds read low 1.08 | S. cerevisiae deletion strains, locus YLR268W, strain sec22, active compounds read low 1.02 | S. cerevisiae deletion strains, locus YLR320W, strain mms22, active compounds read low 0.993 | S. cerevisiae deletion strains, locus YLR330W, strain CHS5, active compounds read low 1.02 | S. cerevisiae deletion strains, locus YLR342W, strain FKS1 (second series), active compounds read low 1.1 | S. cerevisiae deletion strains, locus YLR342W, strain FKS1, active compounds read low 0.991 | S. cerevisiae deletion strains, locus YLR357W, strain rsc2, active compounds read low 1.01 | S. cerevisiae deletion strains, locus YLR370C, strain arc18, active compounds read low 1 | S. cerevisiae deletion strains, locus YLR371W, strain rom2, active compounds read low 1.01 | S. cerevisiae deletion strains, locus YLR384C, strain iki3, active compounds read low 0.986 | S. cerevisiae deletion strains, locus YLR418C, strain cdc73, active compounds read low 1 | S. cerevisiae deletion strains, locus YML016C, strain PPZ1, active compounds read low 1.02 | S. cerevisiae deletion strains, locus YML032C, strain rad52, active compounds read low 1.05 | S. cerevisiae deletion strains, locus YML120C, strain ndi1, active compounds read low 1 | S. cerevisiae deletion strains, locus YML124C, strain tub3, active compounds read low 1.02 | S. cerevisiae deletion strains, locus YMR058W, strain fet3, active compounds read low 1.01 | S. cerevisiae deletion strains, locus YMR078C, strain ctf18, active compounds read low 1.02 | S. cerevisiae deletion strains, locus YMR125W, strain sto1, active compounds read low 0.986 | S. cerevisiae deletion strains, locus YMR129W, active compounds read low 1 | S. cerevisiae deletion strains, locus YMR205C, strain PFK2, active compounds read low 0.984 | S. cerevisiae deletion strains, locus YMR223W, strain ubp8, active compounds read low 1.04 | S. cerevisiae deletion strains, locus YMR231W, strain pep5, active compounds read low 0.995 | S. cerevisiae deletion strains, locus YMR263W, strain SAP30, active compounds read low 1.04 | S. cerevisiae deletion strains, locus YMR307W, strain GAS1, active compounds read low 1.09 | S. cerevisiae deletion strains, locus YNL067W, strain RPL9B, active compounds read low 1.03 | S. cerevisiae deletion strains, locus YNL071W, strain lat1, active compounds read low 0.999 | S. cerevisiae deletion strains, locus YNL128W, strain TEP1, active compounds read low 1.01 | S. cerevisiae deletion strains, locus YNL153C, strain GIM3, active compounds read low 1.03 | S. cerevisiae deletion strains, locus YNL209W, strain ssb2, active compounds read low 0.996 | S. cerevisiae deletion strains, locus YNL233W, strain BNI4, active compounds read low 1.02 | S. cerevisiae deletion strains, locus YNL248C, strain rpa49, active compounds read low 1.01 | S. cerevisiae deletion strains, locus YNL250W, strain rad50, active compounds read low 1.04 | S. cerevisiae deletion strains, locus YNL271C, strain bni1, active compounds read low 1.03 | S. cerevisiae deletion strains, locus YNL298W, strain CLA4, active compounds read low 1.03 | S. cerevisiae deletion strains, locus YNL307C, strain MCK1, active compounds read low 1.05 | S. cerevisiae deletion strains, locus YNL322C, strain KRE1 (second series), active compounds read low 0.974 | S. cerevisiae deletion strains, locus YNL322C, strain KRE1, active compounds read low 1.02 | S. cerevisiae deletion strains, locus YNR049C, strain mso1, active compounds read low 0.992 | S. cerevisiae deletion strains, locus YNR052C, strain pop2, active compounds read low 1.03 | S. cerevisiae deletion strains, locus YOL006C, strain TOP1, active compounds read low 1.06 | S. cerevisiae deletion strains, locus YOL012C, strain htz1 0.779 | S. cerevisiae deletion strains, locus YOL147C, strain pex11, active compounds read low 1.02 | S. cerevisiae deletion strains, locus YOR001W, strain rrp6, active compounds read low 1.03 | S. cerevisiae deletion strains, locus YOR061W, strain CKA2, active compounds read low 1.02 | S. cerevisiae deletion strains, locus YOR069W, strain VPS5, active compounds read low 1.01 | S. cerevisiae deletion strains, locus YOR070C, strain gyp1, active compounds read low 1 | S. cerevisiae deletion strains, locus YOR080W, strain dia2, active compounds read low 0.995 | S. cerevisiae deletion strains, locus YOR083W, strain WHI5, active compounds read low 0.965 | S. cerevisiae deletion strains, locus YOR106W, strain vam3, active compounds read low 0.97 | S. cerevisiae deletion strains, locus YOR136W, strain idh2, active compounds read low 1.03 | S. cerevisiae deletion strains, locus YOR144C, strain elg1, active compounds read low 1.02 | S. cerevisiae deletion strains, locus YOR184W, strain ser1, active compounds read low 1.08 | S. cerevisiae deletion strains, locus YOR265W, strain rbl2, active compounds read low 1.01 | S. cerevisiae deletion strains, locus YOR270C, strain vph1, active compounds read low 0.928 | S. cerevisiae deletion strains, locus YOR290C, strain snf2, active compounds read low 0.988 | S. cerevisiae deletion strains, locus YOR316C, strain cot1, active compounds read low 1.03 | S. cerevisiae deletion strains, locus YPL051W, strain arl3, active compounds read low 0.989 | S. cerevisiae deletion strains, locus YPL055C, strain LGE1, active compounds read low 1.09 | S. cerevisiae deletion strains, locus YPL078C, strain atp4, active compounds read low 1.03 | S. cerevisiae deletion strains, locus YPL106C, strain sse1, active compounds read low 0.957 | S. cerevisiae deletion strains, locus YPL240C, strain hsp82, active compounds read low 1 | S. cerevisiae deletion strains, locus YPL241C, strain CIN2, active compounds read low 1.02 | S. cerevisiae deletion strains, locus YPR119W, strain clb2, active compounds read low 1.01 | S. cerevisiae deletion strains, locus YPR141C, strain kar3, active compounds read low 1.02 | S. cerevisiae deletion strains, locus YPR163C, strain tif3, active compounds read low 1.04 | S. cerevisiae deletion strains, locus YPR167C, strain met16, active compounds read low 1.01 | S. cerevisiae deletion strains, strain wtn01, active compounds read low 1.02 | S. cerevisiae strains, strain wild type, active compounds read low 1.03
